# Assay results as given in PubChem BioAssay (NCATS).
# A number with no mark means an inactive call. Inconclusive results are not listed. Entries that show only a call come without a potency. The source made the active and inactive calls. Calls follow the shape of the dose curve; as a rule, active = well fitted curve in the direction sought with a large enough effect; inconclusive = small, poorly fitted or top-dose-only effect, or another doubt; inactive = no such curve, though single readings can be large; an effect the other way counts as inactive or inconclusive.
# How the values were obtained:
# [1] = molecular target: Glutathione peroxidase 1 (Homo sapiens) (UniProt P07203); assay: Primary qHTS Assay for Inhibitors of Recombinant Selenoprotein Glutathione Peroxidase 1 (GPX1) (AID 1845191); also: nearly all actives have a fitted effect of over 65% in size; also: potency is read from the fitted curve at half-maximal effect
# Summary of the method: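 GPX1 10 nM, GR 100 nM, GSH 1 mM, NADPH 0.5 mM, CHP 0.5 mM (final). 30-min cpd preincubation, RT. Ex340/Em450 read t=0, t=15 min.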
# [2] = molecular target: Phospholipid hydroperoxide glutathione peroxidase GPX4 (Homo sapiens) (UniProt P36969); assay: Primary qHTS Assay for Inhibitors of Recombinant Selenoprotein Glutathione Peroxidase 4 (GPX4) (AID 1845192); also: nearly all actives have a fitted effect of over 65% in size; also: potency is read from the fitted curve at half-maximal effect
# Summary of the method: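 qHTS, GR-coupled: GPX4 200 nM + cpd 30 min RT → GSH 1 mM, NADPH 0.5 mM, GR 100 nM → CHP 0.5 mM start; fluor 340/450 at t0 and t15 min; no-enzyme wells as control.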
# [3] = molecular target: Luciferin 4-monooxygenase (Photinus pyralis) (UniProt P08659); assay: Primary firefly luciferase (FLuc) qHTS assay for identification of artifact compounds. (AID 1845220); also: nearly all actives have a fitted effect of over 60% in size; also: potency is read from the fitted curve at half-maximal effect
# Summary of the method: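 In this counter-screen for luciferase artifacts, test compounds met substrate (10 uM each luciferin and ATP) before 10 nM enzyme started the reaction. Light output was measured 5 min later.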
# [4] = Primary fluorescence-based thiol-reactive (MSTI) qHTS assay for identification of artifact compounds. (AID 1845221);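 also: series mostly up to about 54 µM; thiol-reactive compounds lower the probe fluorescence signal; nearly all actives have a fitted effect of over 65% in size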
# Summary of the method: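 Curve-fitted percent inhibition (4-parameter Hill) derived from fluorescence, Ex 525/Em 598 nm, scaled with Acetyl-MSTI and MSTI; 1 h incubation at room temperature.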
# [5] = test system: Nanoluciferase (engineered Oplophorus gracilirostris luciferase); assay: Primary Nanoluciferase (NLuc) qHTS assay for identification of artifact compounds. (AID 1845222); also: potency is read from the fitted curve at half-maximal effect
# Summary of the method: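 Using secreted nanoluciferase in S16 culture medium (0.22 um filtered, 1:55 dilution), compounds were preincubated 15 min at RT. Signal was generated with Nano-Glo reagent (1:100) over 5 min.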
# [6] = Primary redox qHTS assay for identification of artifact compounds. (AID 1845223)
# Summary of the method: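 Redox-cycling detection via DTT (250 uM final) oxidation coupled to Amplex Red (25 uM)/HRP (250 mU/mL) in HBSS. 15 min preincubation plus 30 min after DTT, room temperature. Ex/Em 525/598 nm; 4-parameter Hill fit against DMSO and 10 uM DA3003.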
# Chain of Glutathione peroxidase 1 (Homo sapiens) (P07203 whole entry, looked up): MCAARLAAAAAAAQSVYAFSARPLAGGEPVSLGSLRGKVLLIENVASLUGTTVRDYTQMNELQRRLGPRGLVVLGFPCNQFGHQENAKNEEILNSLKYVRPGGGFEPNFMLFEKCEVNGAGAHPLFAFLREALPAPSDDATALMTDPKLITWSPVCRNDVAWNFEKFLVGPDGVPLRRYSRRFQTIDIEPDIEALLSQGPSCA
# Chain of Phospholipid hydroperoxide glutathione peroxidase GPX4 (Homo sapiens) (P36969 whole entry, looked up): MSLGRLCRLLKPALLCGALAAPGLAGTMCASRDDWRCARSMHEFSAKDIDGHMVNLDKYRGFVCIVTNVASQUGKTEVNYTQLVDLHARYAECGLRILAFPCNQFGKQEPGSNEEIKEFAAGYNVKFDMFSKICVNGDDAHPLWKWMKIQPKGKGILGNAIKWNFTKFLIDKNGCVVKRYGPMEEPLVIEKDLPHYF
smiles,measurement,setting,value
CCC1C(=O)OCC1Cc1cncn1C (stereo not given),Potency,[1],inactive
same,Potency,[2],inactive
C=C[C@@H]1CN2CC[C@@H]1C[C@H]2[C@H](O)c1ccnc2ccc(OC)cc12,Potency,[1],inactive
same,Potency,[2],inactive
N[C@H](CCCP(=O)(O)O)C(=O)O,Potency,[1],inactive
same,Potency,[2],inactive
O=c1[nH]c2cc([N+](=O)[O-])c([N+](=O)[O-])cc2[nH]c1=O,Potency,[1],inactive
same,Potency,[2],inactive
Cc1ccc(S(=O)(=O)/C=C/C#N)cc1,Potency,[1],inactive
same,Potency,[2],inactive
CCOC(=O)N1CCN(/[N+]([O-])=N/Oc2ccc([N+](=O)[O-])cc2[N+](=O)[O-])CC1,Potency,[1],inactive
same,Potency,[2],inactive
Nc1nc2c(ncn2[C@@H]2O[C@H](CO)[C@@H](O)[C@@H]2O)c(=O)[nH]1,Potency,[1],inactive
same,Potency,[2],inactive
Oc1cc2c(cc1O)CN(C(=S)NCCc1ccc(Cl)cc1)CCC2,Potency,[1],inactive
same,Potency,[2],inactive
N[C@@H](CC(=O)O)C(=O)O,Potency,[1],inactive
same,Potency,[2],inactive
O=C(O)c1cc([N+](=O)[O-])ccc1NCCCc1ccccc1,Potency,[1],inactive
same,Potency,[2],inactive
Nc1nc(Nc2ccccc2)nc2c1ncn2[C@@H]1O[C@H](CO)[C@@H](O)[C@H]1O,Potency,[1],inactive
same,Potency,[2],inactive
CCCC(CCC)C(=O)OC1CC2CCC(C1)[N+]2(C)C (stereo not given),Potency,[1],inactive
same,Potency,[2],inactive
Cc1ccc(O)c(N=Nc2ccccc2)n1,Potency,[1],inactive
same,Potency,[2],inactive
CCN(CC)c1ncnc2c1ncn2[C@@H]1O[C@H](COP(=O)(O)OP(=O)(O)C(Br)(Br)P(=O)(O)O)[C@@H](O)[C@H]1O,Potency,[1],inactive
same,Potency,[2],inactive
CCCCCCCC/C=C/C(=O)O,Potency,[1],inactive
same,Potency,[2],inactive
O=C(OCc1ccccc1)c1ccccc1,Potency,[1],inactive
same,Potency,[2],inactive
CN(C)c1ccc(/C=C2\C(=O)Nc3ccccc32)cc1,Potency,[1],inactive
same,Potency,[2],inactive
CCCCC1C(=O)N(c2ccccc2)N(c2ccc(O)cc2)C1=O (stereo not given),Potency,[1],inactive
same,Potency,[2],inactive
c1ccc2sc(SN3CCOCC3)nc2c1,Potency,[1],20.2 µM (active)
same,Potency,[2],inactive
Clc1ccc(N2CCN(Cc3c[nH]c4ncccc34)CC2)cc1,Potency,[1],inactive
same,Potency,[2],inactive
COc1cccc(C(=O)NCCN2CCN(c3ccc(Cl)cc3)CC2)c1,Potency,[1],inactive
same,Potency,[2],inactive
CC1CN(S(=O)(=O)c2cccc3cnccc23)CCN1 (stereo not given),Potency,[1],inactive
same,Potency,[2],inactive
C#C[C@]1(O)CC[C@H]2[C@@H]3CCC4=Cc5oncc5CC4(C)[C@H]3CCC21C (stereo not given in full),Potency,[1],inactive
same,Potency,[2],inactive
CO[C@H]1O[C@@H]2O[C@]3(C)CC[C@@H]4[C@@H](C)CC[C@H]([C@H]1C)[C@]24OO3,Potency,[1],inactive
same,Potency,[2],inactive
NCC1OC(O[C@H]2[C@H](O)[C@@H](OC3C(O)C(N)CC(N)C3OC3OC(CO)C(O)C(O)C3N)O[C@@H]2CO)C(N)C(O)C1O (stereo not given in full),Potency,[1],inactive
same,Potency,[2],inactive
CN1CCc2cccc3c2C1Cc1ccc(O)c(O)c1-3 (stereo not given),Potency,[1],inactive
same,Potency,[2],inactive
Nc1nc(Cl)nc2c1ncn2[C@@H]1O[C@H](CO)[C@@H](O)[C@H]1O,Potency,[1],inactive
same,Potency,[2],inactive
Nc1ncnc2c1ncn2[C@@H]1O[C@H](COP(=O)(O)OP(=O)(O)OP(=O)(O)OP(=O)(O)OC[C@@H]2O[C@H](n3cnc4c(N)ncnc43)[C@@H](O)[C@H]2O)[C@@H](O)[C@H]1O,Potency,[1],inactive
same,Potency,[2],inactive
C=CCc1cccc(/C=N/NC(=O)CN2CCN(Cc3ccccc3)CC2)c1O,Potency,[1],inactive
same,Potency,[2],inactive
COc1cc(SC)ccc1C(=O)N1CCC(Cc2ccccc2)CC1,Potency,[1],inactive
same,Potency,[2],inactive
O=[N+]([O-])c1ccc(CSc2ncnc3c2ncn3[C@@H]2O[C@H](CO)[C@@H](O)[C@H]2O)cc1,Potency,[1],inactive
same,Potency,[2],inactive
CCCCCCCCCCCCCCCCCC(=O)OC(CC(=O)O)C[N+](C)(C)C (stereo not given),Potency,[1],inactive
same,Potency,[2],inactive
NCCSSCCN,Potency,[1],inactive
same,Potency,[2],inactive
N#C/C(=C\c1ccc(-c2cc(Cl)ccc2Cl)o1)C(=O)Nc1cccc2ncccc12,Potency,[1],inactive
same,Potency,[2],inactive
COc1ccc(/C=C/C(=O)Nc2ccccc2C(=O)O)cc1OC,Potency,[1],inactive
same,Potency,[2],inactive
same,Potency,[3],3.01 µM (active)
same,outcome,[4],inactive
same,Potency,[5],21.3 µM (active)
same,outcome,[6],inactive
CC(C)NC[C@@H](O)c1ccc(O)c(O)c1,Potency,[1],inactive
same,Potency,[2],inactive
NC(=S)c1ccc[n+]([C@@H]2O[C@@H](COP(=O)([O-])OP(=O)(O)OC[C@H]3O[C@@H](n4cnc5c(N)ncnc54)[C@H](OP(=O)(O)O)[C@@H]3O)C(O)C2O)c1 (stereo not given in full),Potency,[1],inactive
same,Potency,[2],inactive
Cc1cc(NC2CCCCC2)nc(-n2nc(C)cc2C)n1,Potency,[1],inactive
same,Potency,[2],inactive
O=c1[nH]c2ccccc2n1CCCN1CCN(C(c2ccccc2)c2ccccc2)CC1,Potency,[1],inactive
same,Potency,[2],inactive
CN(C)CCC(c1ccc(Cl)cc1)c1ccccn1 (stereo not given),Potency,[1],inactive
same,Potency,[2],inactive
NCCCCC(=O)O,Potency,[1],inactive
same,Potency,[2],inactive
C[C@H](O)[C@H](O)[C@H]1CNc2nc(N)[nH]c(=O)c2N1,Potency,[1],18 µM (active)
same,Potency,[2],20.2 µM (active)
same,Potency,[3],inactive
same,outcome,[4],inactive
same,Potency,[5],inactive
same,outcome,[6],inactive
O=C(O)CC[C@@H](C(=O)O)N1C(=O)c2ccccc2C1=O,Potency,[1],inactive
same,Potency,[2],inactive
CC1(C)S[C@@H]2[C@H](NC(=O)[C@H](NC(=O)N3CCN(S(C)(=O)=O)C3=O)c3ccccc3)C(=O)N2[C@H]1C(=O)O,Potency,[1],inactive
same,Potency,[2],inactive
same,Potency,[3],inactive
same,outcome,[4],inactive
same,Potency,[5],inactive
O=[N+]([O-])c1ccc(CNc2nc(NCc3cccc(C(F)(F)F)c3)nc3nc[nH]c23)cc1,Potency,[1],inactive
same,Potency,[2],inactive
same,Potency,[3],inactive
same,outcome,[4],inactive
same,Potency,[5],inactive
same,outcome,[6],inactive
